bovine MsrA act: activators of bovine methionine sulfoxide reductase A; AID 602163; 360,000 compounds, 0.3% hits; purified bovine MsrA, absorbance read-out; activation, % at 10.6 µM; in the data active = activation above about 7.5%;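 note: 0% = vehicle and 100% = reference activator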
PKA-R2B activ: activates the human PKA-R2B holoenzyme complex | activation, % at 11.4 µM | PKA-R2B holoenzyme dissociation, Cy5-IP20 fluorescence polarization; R2B truncated from residue 108, S112A mutant; 0% DMSO only, 100% 113 µM cGMP | AID 504700 | P22694+P31323 | 340,000 compounds, 0.079% hits;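 active = activation above a cutoff set at the mean over all compounds plus 3 SD, cut at about 18% in these data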;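 note: higher means more holoenzyme dissociation and a rise in polarization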
Target sequence (P31323 whole entry, looked up, other chains not shown, the tested form may be a part): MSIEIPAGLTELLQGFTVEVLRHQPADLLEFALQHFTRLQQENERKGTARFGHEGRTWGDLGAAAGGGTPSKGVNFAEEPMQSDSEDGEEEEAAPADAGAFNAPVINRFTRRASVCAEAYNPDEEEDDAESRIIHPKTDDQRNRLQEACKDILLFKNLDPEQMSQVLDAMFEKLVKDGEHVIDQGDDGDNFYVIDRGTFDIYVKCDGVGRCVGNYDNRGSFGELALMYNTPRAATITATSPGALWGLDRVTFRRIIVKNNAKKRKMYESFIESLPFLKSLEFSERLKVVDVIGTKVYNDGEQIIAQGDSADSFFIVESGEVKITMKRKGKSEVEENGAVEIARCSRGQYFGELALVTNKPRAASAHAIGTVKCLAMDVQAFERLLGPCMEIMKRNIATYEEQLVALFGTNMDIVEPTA
MsrA inh: bovine MsrA inhibition; purified bovine MsrA, absorbance read-out; inhibition, % at 15.5 µM; 360,000 compounds, 0.75% hits; AID 651718;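 note: 0% = vehicle wells with enzyme and 100% = reference inhibitor wells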
PKA-R1A activ: PKA-R1A complex activation. activation, % at 11.4 µM. PKA-R1A dissociation, Cy5-IP20 fluorescence polarization; scaled: DMSO 0%, 113 µM cGMP 100%. 340,000 compounds, 0.083% hits;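 active = percent activation above the mean of all tested compounds plus 3 SD, cut at about 19% in these data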;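 note: higher means more PKAc released from R1A so a rise in polarization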
MsrA conf: bovine MsrA inhibition, confirmed; inhibition, % at 15.5 µM; purified bovine MsrA, absorbance read-out; shares compounds with MsrA inh; 2,300 compounds, 41% hits;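 note: coupled to thioredoxin reductase with NADPH and selenocystamine and DMSO as substrate; 0% = vehicle only and 100% = full effect of reference inhibitor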
Active calls of the source: *; x = not tested or not shown. The list is not random: actives were taken first. Their share in the collection is about 1.1%. Cut-off read from the data, not from the text of the source, unless noted: active = inhibition above about 4.5%; inactive = the rest.

SMILES	bovine MsrA act	PKA-R2B activ	MsrA inh	PKA-R1A activ	MsrA conf
O=C(Nc1ccc(C(=O)O)cc1)/C(=C\c1ccco1)NC(=O)c1ccco1	-5.0	-9.0	4.8*	0.4	4.9*
COc1ccc(/C=N/Nc2nc(C)nc(N)n2)cc1	-4.2	-0.7	4.7*	-13.8	3.3
Cc1cc(C)c(OCC(=O)OC(C)C(=O)NC2CC2)c(C)c1 (centres undefined)	-5.9	-4.9	1.8	-4.1	x
Cc1ccc[n+](/C(=C\C(=C=[N-])C#N)C(=O)c2ccc(Cl)cc2)c1	-5.8	11.4	4.8*	1.1	5.0*
Cc1ccc(S(=O)(=O)Nc2ccc(Oc3cccnc3)nc2)cc1	-1.5	-0.5	-1.3	-4.5	x
O=C(NNC(=S)NC(=O)c1cccc([N+](=O)[O-])c1)c1ccc(Br)cc1	-5.2	1.4	-0.4	-6.8	x
COCc1cc(N2CCN(C(=O)OC(C)(C)C)C[C@H]2C)ccc1N1CC[C@H](O)C1	x	x	-0.6	x	x
O=C1COc2cc(ccc2[N+](=O)[O-])Oc2ccc(cc2Cl)C(=O)CCCCO1	-6.2	-8.4	5.2*	-5.4	5.1*
NS(=O)(=O)c1ccc(O)c(N2C(=O)c3cccc4c(C(=O)O)ccc(c34)C2=O)c1	-1.0	3.9	5.0*	1.1	4.2
COc1ccc(NC(=O)Nc2ccc3c(c2)C(=O)N([C@H](C)CO)C[C@@H](C)[C@@H](CN(C)Cc2ccc4c(c2)OCO4)OCCCC[C@H](C)O3)cc1	x	x	-0.9	x	x
COC(=O)c1cc2c(c3c4cc(C)ccc4n(S(=O)(=O)c4ccc(OC)cc4)c13)C(=O)N(Cc1ccccc1)C2	x	x	0.7	x	x
O=C(/C=C/c1ccccc1)/C=C/c1ccccc1	-6.0	16.8	4.9*	4.1	1.4
O=C(N/N=C/c1cn(-c2cccs2)nc1-c1ccccc1)c1ccccc1Br	-2.7	-9.0	6.5*	-7.1	1.5
Cc1[nH]n(-c2ccc([N+](=O)[O-])cc2)c(=O)c1C=NCC1CCCO1 (centres undefined)	-10.3	x	6.8*	x	5.3*
O=C(N/N=C/c1cn(-c2cccs2)nc1-c1ccccc1)c1ccccc1O	-5.5	1.0	5.5*	-4.6	2.3
COc1ccc(/C=C/c2cc(-c3ccc(C)cc3)o[n+]2C)cc1	-6.4	-4.3	5.0*	11.4	4.2
CC(C)(C)S(=O)(=O)/C(C#N)=N/Nc1ccc(C#N)cc1	-4.2	2.0	4.4	-10.2	x
O=C(C(=O)N1CCC(CNS(=O)(=O)Cc2ccccc2)CC1)c1cccs1	x	x	-0.3	x	x
COc1ccc2nc(-c3ccc(N)cc3)[nH]c2c1	-4.2	-5.9	3.7	-6.5	x
COc1ccc(/C=N/NC(=O)c2cc(-c3ccccc3)nc3ccccc23)c(C(=O)O)c1OC	-3.7	-19.1	4.7*	-9.4	2.4
COc1ccc(CNC(=O)C2CCN(S(=O)(=O)c3ccc4c(c3)N(C(C)=O)CCO4)CC2)cc1	-2.9	0.7	0.8	4.0	x
COc1cccc(N/N=C(\C#N)S(=O)(=O)C(C)(C)C)c1	-13.8	x	4.7*	x	2.4
CC(=O)c1ccc(-c2ccc(C(=O)NC3CC(C)(C)NC(C)(C)C3)o2)cc1	-4.5	-11.5	5.4*	-0.6	5.3*
CN(C)N=Nc1nc2c([nH]1)c(=O)n(C)c(=O)n2C	-3.4	-8.9	2.0	-3.2	x
Cc1cccc(N/C=C/C(=O)c2ccc(Cl)cc2)c1	-1.0	-5.0	1.7	3.8	x
SMILES	bovine MsrA act	PKA-R2B activ	MsrA inh	PKA-R1A activ	MsrA conf
COc1cccc(C(CNc2ccc(S(=O)(=O)N3CCN(C)CC3)cc2[N+](=O)[O-])N(C)C)c1 (centres undefined)	-0.3	-6.0	-0.9	-3.8	x
COc1ccc(C(=O)NCC(=O)N/N=C/C(C)=C/c2ccco2)cc1OC	-12.6	-4.3	6.6*	3.4	4.4
Nc1ccc(-c2nc3ncccc3o2)c(Cl)c1	-10.5	-1.9	6.0*	1.5	5.2*
COc1ccc(C(=NNc2ccccc2C(=O)O)c2ccc(OC)cc2)cc1	-7.6	2.1	5.1*	-2.6	3.0
Cc1ccc(Cl)cc1-c1cc(C(=O)NCc2ccc(C(F)(F)F)cc2)[nH]n1	-0.5	x	0.8	x	x
C=C1CSc2nc(=O)c3c4c(sc3n21)CCCC4	1.4	-4.0	0.1	-12.2	x
O=C(NN=Cc1ccc(O)cc1)C(=O)NN=Cc1ccc(O)cc1	0.1	5.3	6.1*	4.4	1.9
COc1ccc(/C=C2\SC(N)=NC2=O)cc1Br	-5.8	6.9	4.7*	-0.1	4.0
O=C(NC1CC1)c1ccc(NS(=O)(=O)c2ccccc2)cc1	-1.8	4.8	0.7	-2.5	x
O=C(O)CCCNC(=O)CC1S/C(=N/N=C/c2ccccc2O)NC1=O (centres undefined)	-6.9	3.8	4.8*	-2.0	4.2
CCCCN(C(=O)c1cc(Cl)nc2ccccc12)c1c(N)n(CCC)c(=O)[nH]c1=O	-9.3	-6.2	0.7	-3.2	x
Cc1ccc(C2NC(=S)NC3=C2C(=O)CC(C)(C)C3)cc1 (centres undefined)	4.8	-11.1	4.8*	7.9	1.1
O=C(N/N=C/c1ccc[nH]1)c1ccccc1O	-5.3	-8.7	4.3	-9.7	x
CC(=O)c1sc(N2CCOCC2)nc1-c1ccccc1	-2.5	-1.8	0.6	-1.3	x
COc1cc(/C=N/NC(=O)c2ccc3c(c2)OCCO3)c(Br)c(Br)c1O	-4.4	-7.4	3.1	-3.5	x
CCNc1nc(NCC)nc(N/N=C/c2ccc(OC)cc2)n1	-5.2	x	0.7	x	x
Cn1cccc1C(=O)NC(=O)COC(=O)CCNS(=O)(=O)c1cccc(C(F)(F)F)c1	-9.6	-0.4	0.2	-8.2	x
CN1CCN(C(=O)/C=C/c2ccc3c(c2)OCO3)CC1	-2.1	1.2	2.1	-3.1	x
CCN(CC)Cc1c(O)ccc2cc(-c3nc4ccccc4n3C)c(=O)oc12	-1.0	10.0	2.0	-0.9	x
COc1ccc(-c2cc(=O)c3ccccc3o2)cc1	-3.8	4.0	2.2	11.6	x
CCOCCn1c(=NC(=O)CSCC(=O)Nc2cc(C)on2)sc2cc(OC)ccc21	-3.4	-3.2	6.3*	-3.6	1.6
COC(=O)[C@]12C[C@H](CC(=O)N3CCC(c4ccccc4)CC3)C(=O)N(Cc3ccccc3)C1=C[C@H](C(C)(C)C)O[C@@H]2C	x	x	0.1	x	x
COc1ccc(/C=N/NC(=O)c2[nH]c3ccc(C)cc3c2-c2ccccc2)c(C(=O)O)c1OC	-5.4	-20.0	6.2*	-0.5	4.3
C/C(=N\Nc1ccc(S(N)(=O)=O)cc1[N+](=O)[O-])c1cccnc1	-6.2	8.7	11.2*	3.0	10.2*
CSc1c(N(C)C)c(=O)c1=S	x	x	5.2*	x	3.9
SMILES	bovine MsrA act	PKA-R2B activ	MsrA inh	PKA-R1A activ	MsrA conf
Cc1cccc(OCC(=O)N2CCc3ccccc3C2)c1C	1.9	-1.2	-0.4	2.7	x
CCn1c(SCC(=O)NC2=NCCS2)nnc1C(C)NC(=O)c1ccccc1Br (centres undefined)	-3.2	5.0	0.5	1.3	x
O=C(CC1CCCC1)NCCS(=O)(=O)N1CCN(c2ccccc2)CC1	-8.9	-1.6	1.0	8.0	x
O=C1N/C(=C\c2ccc(O)cc2)C(O)=C1C=NCc1ccccc1	-4.5	-5.9	4.9*	-12.9	3.9
CCCN=C(C)C1=C(O)c2ccccc2C1=O	-0.9	-3.6	4.0	9.2	x
O=C(NCc1ccc(CNC(=O)c2ccco2)cc1)c1ccco1	3.1	2.0	1.4	3.4	x

Screens (PubChem BioAssay)
